From PubChem BioAssay (NCATS)
Results filed as inconclusive are left out. Unmarked numbers belong to inactive results. Active and inactive are the calls of the source. Calls follow the shape of the dose curve; as a rule, active = well fitted inhibition curve with a large enough effect; inconclusive = small, poorly fitted or top-dose-only effect; inactive = no such curve, though single readings can be large or run the other way.

Each compound was assayed against Cytochrome P450 3A7 (Homo sapiens) (UniProt P24462) (assay: Cytochrome P450 family 3 subfamily A member 7 (CYP3A7) small molecule antagonists: luciferase biochemical qHTS assay (AID 1963596; also: nearly all actives have a fitted effect of over 40% in size)). Conditions: P450-Glo CYP3A7 enzyme luminescence, 1 h; series mostly up to 57.4 µM; activity change, negative = inhibition: at the top concentration.
Chain of Cytochrome P450 3A7 (Homo sapiens) (P24462 whole entry, looked up): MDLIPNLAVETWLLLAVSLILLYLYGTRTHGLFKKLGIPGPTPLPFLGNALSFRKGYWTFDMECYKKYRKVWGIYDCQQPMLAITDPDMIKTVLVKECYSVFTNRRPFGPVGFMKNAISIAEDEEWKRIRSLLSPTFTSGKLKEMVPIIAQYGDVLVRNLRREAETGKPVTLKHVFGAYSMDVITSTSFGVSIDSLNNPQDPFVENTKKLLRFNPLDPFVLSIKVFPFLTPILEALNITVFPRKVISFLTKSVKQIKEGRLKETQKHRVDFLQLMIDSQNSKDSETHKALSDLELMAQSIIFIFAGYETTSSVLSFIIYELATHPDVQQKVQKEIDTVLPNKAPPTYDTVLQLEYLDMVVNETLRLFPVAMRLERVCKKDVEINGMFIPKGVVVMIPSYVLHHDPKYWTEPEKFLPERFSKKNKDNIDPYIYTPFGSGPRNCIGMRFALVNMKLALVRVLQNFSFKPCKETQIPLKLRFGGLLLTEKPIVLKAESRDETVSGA
Text: National Center for Advancing Translational Sciences [NCATS] Assay Overview: Cytochrome P450 (CYP) enzymes are membrane-bound hemeproteins that play a key role in metabolism of drugs and xenobiotics. The CYP3A subfamily is the most abundant, representing 30% of the total adult hepatic CYP content, whereas CYP3A7 is found predominantly in human fetal liver and accounts up to 50% of the total fetal hepatic CYP content. Testing the effect of chemicals on CYP isozymes is useful to minimize the adverse drug reactions and toxicities in the drug development process. Chemicals were tested for their effect on CYP enzyme activities by using P450-Glo (TM) screening systems (Promega Corporation, Madison, WI). These systems provide a luminescent method containing proluciferin substrates and are converted to luciferin products by CYP isozymes. The luciferin products formed are detected with a luciferin detection reagent, and the amount of light produced is proportional to CYP activity. P450-Glo (TM) CYP3A7 screening system (Catalog. No. V8812) was used to detect the compounds that interfere with CYP3A7 activity. The positive control compound used for CYP3A7 assay is ketoconazole (Sigma-Aldrich, St. Louis, MO).
Assay Protocol Summary: Two ul of enzyme-substrate mix was dispensed into medium binding white/solid 1536-well plates (Greiner Bio-One North America Inc., Monroe, NC) using a Flying Reagent Dispenser (FRD, Aurora Discovery, San Diego, CA). Compounds dissolved in DMSO, and positive control (ketoconazole) were transferred to the assay plates at 23 nl using a Pintool station (Wako, San Diego, CA). The assay plates were incubated at room temperature for 10 min. Then 2 ul of NADPH regeneration solution was added to each well of the assay plates using an FRD and incubated at room temperature for 1 h. The reaction was stopped by adding 4 ul of detection reagent using an FRD and after 20 min incubation at room temperature the luminescence signal was measured using a ViewLux plate reader (Perkin Elmer, Shelton, CT). Data were expressed as relative luminescence units.
% is scaled to controls: 0 for no effect and ±100 for the full control effect; potency is read from the fitted curve at half-maximal effect.

Row | Structure (SMILES) | activity change, negative = inhibition | Potency
1 | COc1ccc(C(=O)Nc2ccc3oc(-c4ccc(OC)cc4)nc3c2)cc1 | 0.861% | –
2 | FC(F)(F)Oc1ccc(-c2ccc3nnc(C(F)(F)F)n3c2)cc1 | 1.89% | –
3 | C[C@@H](c1ncncc1F)C(O)(Cn1cncn1)c1ccc(F)cc1F (stereo not given in full) | 13.5% | –
4 | Cc1noc(=O)c2ccc(NC(=O)C(O)(CC(C)(C)c3cccc4c3OCC4)C(F)(F)F)cc12 (stereo not given) | 0% | –
5 | Cc1cn([C@@H]2O[C@H](CO)[C@@H](O)[C@H]2F)c(=O)[nH]c1=O | -17.7% | –
6 | Cc1cc(=O)oc2cc(O[C@@H]3SC[C@@H](O)[C@H](O)[C@H]3O)ccc12 | 34.1% | –
7 | C/C=C1\[C@H]2C=C(C)C[C@]1(N)c1ccc(=O)[nH]c1C2 | -10.1% | –
8 | O=c1[nH]cc(F)c(=O)[nH]1 | -10.1% | –
9 | C(#Cc1cccc(CN2CCOCC2)c1)CCN1CCCCC1 | -2.92% | –
10 | O=C(CO)[C@@H](O)[C@H](O)[C@@H](O)C(=O)O | 6.17% | –
11 | CCOC(C)OCC | -2.17% | –
12 | Oc1ccccc1C=NCc1ccccc1 | -5.67% | –
13 | CN(C)C(=O)COC(=O)Cc1ccc(OC(=O)c2ccc(N=C(N)N)cc2)cc1 | -25.1% | –
14 | NC(=O)NC(=O)Cc1ccccc1 | 12.6% | –
15 | CC(C)(C)NC[C@H](O)COc1nsnc1N1CCOCC1 | -0.831% | –
16 | CCOc1ccc(C(=O)OCCN(CC)CC)cc1 | -15.4% | –
17 | COc1ccc(NC(=O)c2ccc(C(=N)N(C)C)cc2)c(C(=O)Nc2ccc(Cl)cn2)c1 | -23.6% | –
18 | COc1cccc2cc(-c3nc(C4CCC(C(=O)O)CC4)n4ncnc(N)c34)[nH]c12 (stereo not given) | -11.3% | –
19 | COc1ccccc1-c1ccc(-c2cn(C(=O)N3CCCCC3Cc3ccccc3)nn2)cc1 (stereo not given) | -14.7% | –
20 | O=C(O)CCC(=O)O | -3.92% | –

Row | Structure (SMILES) | activity change, negative = inhibition | Potency
21 | COc1ccc(C(=O)NC(c2ccc(Cl)cc2)c2cc(Cl)c3cccnc3c2O)cc1 (stereo not given) | 1.02% | –
22 | C[N+](C)(C)CCOC(=O)CCC(=O)OCC[N+](C)(C)C | 9.2% | –
23 | O=C1c2c(O)cccc2Cc2cccc(O)c21 | -15.3% | –
24 | CNC1CCN(C(Cc2cccc(-c3ccncc3)c2)C(=O)c2sc3c(F)ccc(F)c3c2Cl)CC1 (stereo not given) | – | 2.39 µM (active)
25 | CC(C)Nc1cc(C(F)(F)F)cc2nc(NC(=O)c3cccnc3)nn12 | 8.67% | –
26 | O=c1[nH]c2cc(C(F)(F)F)c(N3CCOCC3)cc2n(CP(=O)(O)O)c1=O | -6.81% | –
27 | O=C(NC1CCC1)c1ccc(C#Cc2cccc(F)c2)nc1 | 8.39% | –
28 | COC(=O)c1cc(Br)cnc1N1CCC(NC2CCCCC2)C(O)C1 (stereo not given) | -13.5% | –
29 | Cc1ccc2ccc(Cl)cc2n1 | 5.09% | –
30 | C=CS(=O)(=O)O | 0.832% | –
31 | O=c1cc(N2CCN(c3cccc(C(F)(F)F)c3)CC2)[nH]c(=O)n1C1CCCCC1 | -21.3% | –
32 | N#Cc1cccc(-c2nc(-c3cccnc3)no2)c1 | -18.7% [at 23.9 µM] | –
33 | CCCCCCCCCCCCCCCCCC(=O)OCC(O)CO (stereo not given) | 12.4% | –
34 | O=C(Cc1ccc(-c2ccccc2)cc1)NC1CCC1 | -14.5% | –
35 | CN1CCC(Nc2nc(Nc3ccc(Oc4ccccc4)cc3)c3c(=O)[nH]cc(Br)c3n2)CC1 | – | 6.74 µM (active)
36 | CN(Cc1cnc2nc(N)nc(N)c2n1)c1ccc(C(=O)N[C@@H](CCC(=O)O)C(=O)O)cc1 | 15.1% | –
37 | CC1(C)CC(NC(=O)C(=O)Nc2ccc(Br)cc2)CC(C)(C)N1 | 2.56% | –
38 | COC(=O)c1cc(S(N)(=O)=O)ccc1OC | -13.2% | –
39 | CS(=O)(=O)c1ccc([C@@H](O)[C@@H](CO)NC(=O)C(Cl)Cl)cc1 | -20.1% | –
40 | CC(=O)Oc1cc(C(F)(F)F)ccc1C(=O)O | -17% | –
